IDE exosite FP: exo-site inhibitors of human insulin-degrading enzyme; P14735; purified IDE, FL-6b probe fluorescence polarization; hits give low values; z-score at 20 µM; 6.3% of 17,000 active; AID 1259349;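 active = z-score of -3 or lower, meaning strong loss of probe binding signal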;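 also: His-tagged human IDE residues 42-1019 made in E. coli with 30 nM FL-6b probe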
Target sequence (P14735 42-1019 limits assumed): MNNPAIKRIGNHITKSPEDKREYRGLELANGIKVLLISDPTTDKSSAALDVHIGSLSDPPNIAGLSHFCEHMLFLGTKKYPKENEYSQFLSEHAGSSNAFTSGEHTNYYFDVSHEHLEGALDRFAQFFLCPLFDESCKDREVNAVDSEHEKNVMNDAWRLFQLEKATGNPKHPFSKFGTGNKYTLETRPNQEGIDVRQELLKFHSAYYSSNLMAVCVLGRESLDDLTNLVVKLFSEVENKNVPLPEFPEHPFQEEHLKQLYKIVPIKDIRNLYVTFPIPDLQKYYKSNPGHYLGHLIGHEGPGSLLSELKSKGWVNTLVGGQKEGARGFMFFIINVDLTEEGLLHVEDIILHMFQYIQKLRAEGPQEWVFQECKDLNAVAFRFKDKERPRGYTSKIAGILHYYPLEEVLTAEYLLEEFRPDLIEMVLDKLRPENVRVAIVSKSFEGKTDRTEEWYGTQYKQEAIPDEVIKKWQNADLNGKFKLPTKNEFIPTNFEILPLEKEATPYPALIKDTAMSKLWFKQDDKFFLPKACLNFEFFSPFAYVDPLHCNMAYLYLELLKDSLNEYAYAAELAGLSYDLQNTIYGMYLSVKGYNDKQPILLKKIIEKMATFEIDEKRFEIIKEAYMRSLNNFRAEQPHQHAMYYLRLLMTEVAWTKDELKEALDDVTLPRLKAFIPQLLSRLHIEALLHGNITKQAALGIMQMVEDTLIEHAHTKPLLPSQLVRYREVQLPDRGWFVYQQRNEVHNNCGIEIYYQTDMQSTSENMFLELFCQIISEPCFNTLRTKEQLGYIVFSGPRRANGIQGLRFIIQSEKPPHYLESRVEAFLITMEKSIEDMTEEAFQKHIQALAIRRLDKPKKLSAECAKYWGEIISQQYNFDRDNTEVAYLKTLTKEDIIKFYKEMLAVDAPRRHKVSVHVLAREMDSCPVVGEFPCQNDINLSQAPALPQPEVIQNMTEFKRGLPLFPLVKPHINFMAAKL
Large screens that a line does not name were inactive; ! = a repeat was not active. Many of the other results were omitted from the sample, so hits are more common in it than they were.

O=C(C1CCC1)N1CC(=O)N2[C@H](CO)[C@@H](c3ccc(C#Cc4cccc(F)c4)cc3)[C@@H]2C1	IDE exosite FP -4.4
O=C(Nc1cccc(F)c1)N1CCCCN2[C@H](CO)[C@@H](c3ccc(C#CC4CC4)cc3)[C@@H]2C1	none
COc1ccccc1NC(=O)N1CC(=O)N2[C@H](CO)[C@@H](c3ccc(C#CC4CC4)cc3)[C@H]2C1	none
COc1ccc(C#Cc2ccc([C@H]3[C@@H](CO)N4C(=O)CN(C(=O)NC(C)C)C[C@H]34)cc2)cc1	none
C/C=C/c1ccc([C@@H]2[C@@H](CO)N(C(=O)C3CC3)[C@H]2CN(C)C(=O)C2CC2)cc1	none
Cc1noc(C)c1C(=O)N(C)C[C@H]1OCc2ccccc2-c2ccccc2C(=O)N([C@@H](C)CO)C[C@H]1C	none
CCCNC(=O)N1CC(=O)N2[C@H](C1)[C@@H](c1ccc(-c3ccc(F)cc3)cc1)[C@@H]2CO	none
Cc1ccccc1-c1ccc([C@@H]2[C@@H](CO)N3CCCCN(S(C)(=O)=O)C[C@@H]23)cc1	IDE exosite FP -17.9
C/C=C/c1ccccc1[C@H]1[C@@H](CO)N(C(=O)CN2CCOCC2)[C@H]1C#N	none
CC(C)NC(=O)N1CC(=O)N2[C@H](CO)[C@@H](c3ccc(/C=C/c4ccccc4)cc3)[C@@H]2C1	IDE exosite FP -3.3
O=C(C1CCCCC1)N1CC(=O)N2[C@H](C1)[C@H](c1ccc(C#Cc3cccc(F)c3)cc1)[C@@H]2CO	none
O=C(C[C@H]1CC[C@@H]2[C@H](COC[C@H](O)CN2C(=O)c2ccccc2F)O1)NCc1ccc(Cl)c(Cl)c1	none
COc1ccc(NC(=O)N2CC(=O)N3[C@H](C2)[C@H](c2ccc(-c4ccccc4)cc2)[C@@H]3CO)cc1	none
CN(C)CC(=O)N1[C@H](CO)[C@@H](c2ccc(-c3ccccc3F)cc2)[C@@H]1C#N	IDE exosite FP -3.42
COc1ccc(NC(=O)N2CCCCN3[C@H](CO)[C@H](c4ccc(-c5ccccc5F)cc4)[C@H]3C2)cc1	none
COc1cccc(-c2ccc([C@@H]3[C@@H](CO)N4CCCCN(S(=O)(=O)c5cccs5)C[C@H]34)cc2)c1	none
COc1ccc(-c2ccc([C@H]3[C@@H](CO)N4C(=O)CN(C(=O)C5CCCC5)C[C@@H]34)cc2)cc1	none
COc1ccc(C#Cc2ccc([C@@H]3[C@@H](CO)N4C(=O)CN(C(=O)C5CCOCC5)C[C@H]34)cc2)cc1	none
Cc1ccccc1-c1ccc([C@H]2[C@H]3CN(S(=O)(=O)Cc4ccccc4)CCCCN3[C@H]2CO)cc1	none
COc1ccc([C@H]2CC=CC[C@@H](C)Oc3ccccc3C(=O)N(C)[C@H](C(C)C)C(=O)N2)c(OC)c1 (mixture of isomers)	none
COc1ccc2c3c(n(C)c2c1)[C@@H](CO)N(CC1CC1)CC31CCN(C(=O)NC2CCCC2)CC1	none
COc1ccccc1NC(=O)N1CCCCN2[C@H](CO)[C@H](c3ccc(-c4cccc(C)c4)cc3)[C@H]2C1	none
CCS(=O)(=O)N1CCCCN2[C@H](CO)[C@H](c3ccc(-c4ccccc4C)cc3)[C@H]2C1	IDE exosite FP -8.3
O=C(c1ccc(F)cc1)N1CCCCN2[C@@H](CO)[C@@H](c3ccc(/C=C/c4ccccc4)cc3)[C@@H]2C1	none
CC(=O)NC[C@H]1[C@H](c2ccc(-c3ccccc3)cc2)[C@H](CO)N1C(=O)C1CC1	none
CN(C)C(=O)c1cccc(-c2ccc(C3[C@H]4CNC[C@@H]3N4Cc3cccc(C(F)(F)F)c3)cc2)c1 (stereo partly specified)	none
CN(C)CC#Cc1ccc([C@H]2[C@@H](CO)N3CCCCN(S(=O)(=O)c4ccccc4F)C[C@@H]23)cc1	none
O=C(Nc1ccccc1F)N1CCCCN2[C@H](C1)[C@@H](c1ccc(C3=CCCC3)cc1)[C@@H]2CO	none
O=C(C1CCC1)N1CC(=O)N2[C@@H](CO)[C@H](c3ccc(-c4cccnc4)cc3)[C@@H]2C1	none
N#C[C@H]1[C@@H](c2ccccc2C2=CCCC2)[C@H](CO)N1S(=O)(=O)c1cccc(F)c1	none
CS(=O)(=O)N1CCCCN2[C@@H](CO)[C@@H](c3ccc(C4=CCCC4)cc3)[C@@H]2C1	none
COc1ccccc1-c1ccc([C@@H]2[C@@H](C#N)N(C(=O)C3CCC3)[C@@H]2CO)cc1	IDE exosite FP -12
N#C[C@H]1[C@@H](c2ccc(C3=CCCC3)cc2)[C@@H](CO)N1C(=O)Nc1ccccc1F	none
CN(C)CC(=O)N1CCCCN2[C@@H](CO)[C@@H](c3ccc(-c4ccccc4)cc3)[C@@H]2C1	none
CCCC#Cc1ccc([C@H]2[C@@H](CO)N3CCCCN(S(C)(=O)=O)C[C@@H]23)cc1	none
Cc1ccccc1-c1ccc([C@H]2[C@@H](CO)N3CCCCN(S(C)(=O)=O)C[C@H]23)cc1	IDE exosite FP -7.66
O=C(c1ccncc1)N1CC(=O)N2[C@H](CO)[C@H](c3ccc(-c4cccnc4)cc3)[C@H]2C1	none
Cc1ccccc1-c1ccc([C@H]2[C@@H](CO)N3CCCCN(S(=O)(=O)Cc4ccccc4)C[C@H]23)cc1	none

Screening data from PubChem BioAssay.
